USP1 inh: blocks the human USP1/UAF1 deubiquitinase complex | O94782 | recombinant USP1/UAF1, Ub-Rhodamine cleavage fluorescence | Potency, µM (top dose mostly 57.1 µM), for inactives: at the highest dose activity change, negative = inhibition, most hits filed as inhibitors | hit rate 0.23% among 390,000; note: % is set by controls: 0 for no effect and ±100 for the full control effect; nearly all actives have a fitted effect of over 60% in size
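In this screen, compounds sit with the deubiquitinase complex (1nM) for 15 min at room temperature before Ub-Rho is added at 150nM final. Fluorescence rise is then followed for 6 reads every 60 seconds.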
EPAC1 antagonist: blocks human EPAC1 exchange factor. O95398. EPAC1 GEF assay, Rap1b-BODIPY-GDP exchange fluorescence. Potency, µM (top dose mostly 115 µM), without a hit: top-dose activity change, negative = inhibition, most hits filed as inhibitors. hit rate 0.14% among 360,000;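 note: plate controls were vehicle for no effect and positive control for full effect; nearly all actives have a fitted effect of over 50% in size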
EPAC2 agonist: agonists of human EPAC2 (RAPGEF4). EPAC2 activation, biochemical qHTS; response scale: 100% = 6.5 mM cAMP response. Potency, µM (top dose mostly 154 µM), without a hit: at the highest dose activation, actives largely listed as activators. hit rate 0.079% among 360,000. Q8WZA2; note: nearly all actives have a fitted effect of over 50% in size
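Setup: EPAC2 100 nM, labeled Rap1B complex 250 nM, free GDP 50 uM. Compound titrations pinned in, brief spin, 5 min room temperature incubation. Kinetic fluorescence read over 30 min, normalized to 6.5 mM cAMP.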
ALOX12 inh: blocks human arachidonate 12S-lipoxygenase. P18054. purified 12hLO, xylenol orange hydroperoxide absorbance. Potency, µM (top dose mostly 108 µM), for inactives: top-dose activity change, negative = inhibition, actives largely listed as inhibitors. hit rate 1.1% among 580,000; note: % is set by controls: 0 for no effect and ±100 for the full control effect
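Purified human 12hLO at 150 nM in 25 mM Hepes, 0.01% Triton X-100, pH 7.0, preincubated 15 min at room temperature with compound. Reaction started with 40 uM arachidonic acid, 30 min at room temperature. Hydroperoxide measured by Fe-xylenol orange, 573/405 nm absorbance ratio.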
EPAC2 antagonist: EPAC2 (human) antagonism; Q8WZA2; EPAC2 GEF exchange of Rap1B-BODIPY-GDP, fluorescence; Potency, µM (highest dose often 114 µM), for the others: at the highest dose activity, negative = inhibition, most hits filed as inhibitors; hit rate 0.18% among 360,000; note: % is set by controls: 0 for no effect and ±100 for the full control effect; nearly all actives have a fitted effect of over 45% in size
EPAC1 agonist: agonists of human EPAC1; EPAC1 agonist qHTS, biochemical assay; response scale: 100% = response to 6.5 mM cAMP; hit rate 0.073% among 360,000; O95398; Potency, µM (doses to about 154 µM), inactives show top-dose activation, hits mostly activators; AID 720707; note: nearly all actives have a fitted effect of over 60% in size
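Compounds were pinned as a concentration titration into mixtures of EPAC1 (100 nM), BODIPY-GDP-loaded Rap1B (250 nM) and GDP (50 uM). After 5 min at room temperature, fluorescence was followed for 30 min; activity was scaled to 6.5 mM cAMP.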
* marks the source's active call; other numbers are inactive results; u = inconclusive; x = no result shown; [ ] = dose if it differs, or a comment. An excerpt weighted towards active compounds, which were near 1.3% of everything screened. Calls come from the whole dose curve; as a rule, active = well fitted curve in the direction sought with a large enough effect; inconclusive = small, poorly fitted or top-dose-only effect, or another doubt; inactive = no such curve, though single readings can be large; an effect the other way counts as inactive or inconclusive. Potency is the fitted concentration of half-maximal effect.

SMILES	USP1 inh	EPAC1 antagonist	EPAC2 agonist	ALOX12 inh	EPAC2 antagonist	EPAC1 agonist
Cc1ccc2c(c1)c1c(n2CC(O)CNC2CCCCC2)CCCC1 (centres undefined)	-22.9%	-9.5%	12.4%	28.2µM*	5.8%	-4.7%
CCc1ccccc1N1CSC2=C(C#N)C(c3ccccc3F)CC(=O)N2C1 (centres undefined)	-19.6%	-15.8%	8.7%	3.16µM*	-7.3%	-0.9%
CNc1c(NC(=O)Nc2ccc(F)cc2)c(=O)oc2ccccc12	x	x	x	10µM*	x	x
COc1cc(/C=C2/C(=O)ON=C2c2ccccc2)ccc1O	-11.4%	9.1%	-2.6%	u	6.7%	1.9%
S=c1[nH]nc(COc2ccccc2)n1/N=C/c1ccccc1Br	-3.0%	-2.9%	-6.5%	u	-6.7%	-6.9%
Cc1ccccc1NC(=O)c1nc2ccccc2nc1N1CCCCC1	x	x	x	12.8%	x	x
CC1(C)Cc2cccc(OCc3ccc(C(=O)NCc4ccccc4)cc3)c2O1	x	x	x	2.2%	x	x
Cc1ccc(OC2(C(=O)N3CCCC3c3nccs3)CCNCC2)cc1 (centres undefined)	x	x	x	17.8µM*	x	x
Cc1ccc(-n2cccc2/C=C2/NC(=O)N(CC(=O)Nc3cccc(C)c3)C2=O)cc1	-21.7%	u	1.7%	u	-2.0%	-1.6%
Cc1ccc(-c2ccnc(=S)[nH]2)cc1C	x	x	x	2.51µM*	x	x
CC(=O)Nc1ccc(-c2csc(NC(C)(C)C)n2)cc1	x	x	x	10µM*	x	x
COc1ccc(NC(=S)NNC(=O)COc2ccc(Cl)cc2Cl)cc1	-2.0%	4.3%	-3.0%	u	-17.1%	5.9%
COc1cccc(NC(=S)NCCC(c2ccccc2)c2ccccc2)c1	-16.9%	-9.1%	10.2%	u	0.1%	6.7%
C=CCn1cc2c3c(cccc31)[C@H](CC(C)C)N[C@H](C(=O)NCCOC)C2	x	x	x	-1.2%[176 µM]	x	x
O=C(N/N=C/c1ccsc1)c1ccncc1	x	x	x	1.4%	x	x
NS(=O)(=O)c1ccc(NC(=O)CN2C(=O)CCC2=O)cc1	-21.1%	10.5%	1.8%	-5.9%	-0.4%	2.6%

Source: PubChem
